# Screens: PubChem BioAssay, National Center for Advancing Translational Sciences (NCATS)
# DT40 TDP1 CPT: growth inhibition of DT40 Tdp1-/-;hTDP1 cells with camptothecin (screen for TDP1 inhibitors); chicken DT40 Tdp1-/-;hTDP1 cells + 20 nM CPT, ATP luminescence, 48 h; 12% of 420,000 active; Potency, µM (highest dose often 46.2 µM), inactives show at the highest dose activity change, negative = growth inhibition, hits mostly inhibitors; note: potency is the fitted concentration of half-maximal effect; % is set by controls: 0 for no effect and ±100 for the full control effect; nearly all actives have a fitted effect of over 55% in size
#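 Chicken DT40 Tdp1-/- cells stably complemented with human TDP1 were seeded at 400 cells/well in medium containing 20 nM camptothecin, exposed to pin-transferred compounds, and grown at 37 °C for at least 48 hr. Viability was read as ATP luminescence.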
# IL1B secr inh: inflammasome signaling inhibition, IL-1 beta readout; AID 743279; 4.7% of 360,000 active; activity change, % at 57.5 µM; THP-1 LPS/ATP IL-1B secretion, AlphaLISA, 16 h; active compounds read low; in the data active = activity change below about -50%; inconclusive = mostly about -30% to -49%; note: % is set by controls: 0 for no effect and ±100 for the full control effect
#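 Secreted IL-1B measured by AlphaLISA bead assay after 16 h compound exposure of THP-1 cells; compounds (final up to 57.5 uM) added 1 h before LPS (250 ng/mL) and ATP (1.25 mM) stimulation; lower signal means less secretion.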
# DT40 TDP1 no CPT: qHTS for Inhibitors of human tyrosyl-DNA phosphodiesterase 1 (TDP1): qHTS in cells in absence of CPT; DT40 Tdp1-/- hTDP1 cells, no CPT, ATP luminescence, 48 h; Potency, µM (series often up to 46.2 µM), for the others: at the highest dose activity change, negative = growth inhibition, most hits filed as inhibitors; 15% of 420,000 active; AID 686978, 2013; note: potency is the fitted concentration of half-maximal effect; % is set by controls: 0 for no effect and ±100 for the full control effect; nearly all actives have a fitted effect of over 55% in size
#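 Growth kinetics read by CellTiter-Glo luminescence after ≥48 hr at 37 °C. Cells: DT40 Tdp1-/- stably carrying human TDP1, 400 per well, compound exposure in the absence of CPT (DMSO vehicle).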
# MCF10A rerep: induces DNA re-replication in MCF 10a normal breast cells; MCF 10A DNA re-replication, Hoechst nuclear intensity, 48 h; 2.9% of 350,000 active; Potency, µM (doses to about 46.1 µM), for the others: at the highest dose activity, positive = re-replication, hits mostly activators; AID 624296; note: potency is the fitted concentration of half-maximal effect; % of control where 0% means no effect; nearly all actives have a fitted effect of over 50% in size
# SW480 rerep: induces DNA re-replication in SW480 colon adenocarcinoma cells | SW480 DNA re-replication, Hoechst DNA content imaging, 48 h | Potency, µM (top dose mostly 46.1 µM), inactives show top-dose re-replication activation, actives largely listed as activators | 1.8% of 340,000 active; note: potency is the fitted concentration of half-maximal effect; % of control where 0% means no effect; nearly all actives have a fitted effect of over 55% in size
#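 First, 250 cells per well were seeded. Next, compound or vehicle (23 nL) was pinned in, plates sat 48 hr at 37 C. Finally Hoechst was added for 40 min before fluorescence scanning.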
# BCR signal inh: chronic active BCR signaling inhibition | ABC-DLBCL IkBa-CBG/CBR reporter, luminescence ratio, 4 h | Potency, µM (doses to about 46.1 µM), without a hit: at the top dose activity change, negative = inhibition, actives largely listed as inhibitors | 0.05% of 340,000 active; active = well fitted inhibition curve with a large enough effect in the signal ratio, with a control signal flat, not every such curve was filed as active; inconclusive = small, poorly fitted or top-dose-only effect, or effect the other way, or a change in a side signal; the % refers to the signal ratio;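 note: potency is the fitted concentration of half-maximal effect; plate controls were basal doxycycline-induced cells for no effect and cells given 10 µM MG132 for full effect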
#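 TMD8 human ABC-DLBCL cells with doxycycline-inducible IκBα–green luciferase fusion and unfused red luciferase, in 0.5% FBS medium; compounds up to 46 uM, 4 h at 37C. Green/red luminescence ratio, filter-overlap corrected, fitted to concentration-response curves.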
# * hit, by the source's call; ? = inconclusive; nt = not tested or not shown. An excerpt weighted towards active compounds, which were near 19% of everything screened. Unless noted, calls come from the whole dose curve; as a rule, active = well fitted curve in the direction sought with a large enough effect; inconclusive = small, poorly fitted or top-dose-only effect, or another doubt; inactive = no such curve, though single readings can be large; an effect the other way counts as inactive or inconclusive.
SMILES,DT40 TDP1 CPT,IL1B secr inh,DT40 TDP1 no CPT,MCF10A rerep,SW480 rerep,BCR signal inh
COc1ccc(N2CCC(CNC(=S)Nc3ccc(C)cc3C)C2)cc1 (stereo not drawn),?,?,18µM*,2%,0%,1%
COc1ccc(S(=O)(=O)NCCc2sc(-c3cccc(F)c3)nc2C)cc1,16µM*,nt,21µM*,nt,nt,?
CCOc1ccc(CNC(=O)c2ccc3c(c2)N(CC)CCS3)cc1,?,-26,?,11%,6%,-6%
O=C(Nc1cccc(F)c1)c1c(O)c2ccccc2[nH]c1=O,-10%,6,-18%,0%,?,?
CCc1nc2ccc(C(=O)NCc3ccc4c(c3)OCO4)cn2c1N(CCC(C)C)CCN(C)C,21µM*,-22,?,nt,nt,nt
CCOCCCn1c(=NC(C)=O)c(C#N)cc2c(=O)n3ccccc3nc21,1%,-4,-9%,2.6µM*,7.3µM*,19%
COc1ccc(Cl)cc1NC(=O)c1c(NCc2cccnc2)sc2c1CCCC2,23µM*,nt,15µM*,nt,nt,?
O=C(Nc1ccccn1)c1ccc(Cl)c(S(=O)(=O)N2CCc3ccccc32)c1,16µM*,-28,?,20%,-8%,1%
N#C/C(=C/c1ccccc1)C(=O)NCc1ccccc1,-31%,-77*,?,?,8%,-1%
COc1cc2c(oc(=O)c3cc(C)cc(OC)c32)c2c(C3OC(C)C(O)C(C)(O)C3O)ccc(O)c12 (stereo not drawn),1.5µM*,-101*,1.5µM*,6%,?,nt
CCN(CC)CCCOc1ccc(Cl)c(Cl)c1,-28%,-73*,?,25%,-8%,-1%
CC1=N/C(=C\c2ccc([N+](=O)[O-])cc2)C(=O)N1c1ccc(F)cc1F,?,7,18µM*,14%,8%,?
N#C/C(=C/c1ccc(OC(=O)c2ccc(Br)s2)cc1)c1nc2ccccc2[nH]1,?,-20,23µM*,-9%,?,nt
CCCCCC(=O)Nc1ccc(C2C(=O)c3ccccc3C2=O)cc1,?,6,3%,-13%,0%,?
O=C(C[n+]1cccc(CNC(=O)c2ccc(OC(F)F)cc2)c1)Nc1ccc(F)cc1,-20%,-16,-8%,3%,nt,?
CCCN1CNc2c(c(=O)[nH]c(=S)n2CCc2ccc(OCC)c(OCC)c2)C1,-20%,nt,?,nt,nt,nt
Cc1ccccc1OCC(=O)OCC(=O)NC1CCCCCC1,-13%,4,2%,0%,-4%,-3%
CN(CC(=O)Nc1ccc(Cl)cc1)C(=O)Cc1c(F)cccc1Cl,13%,2,6%,7%,?,1%
O=[N+]([O-])c1cc(S(=O)(=O)Nc2ccc(Cl)cc2)ccc1N/N=C/c1ccncc1,?,-6,5.8µM*,4.1µM*,4%,1%
CCN1C(=O)[C@H]2[C@@H](c3ccc(C)cc3)N3C(=O)N(c4ccc(C)cc4)C(=O)[C@@]3(Cc3ccc(Cl)cc3)[C@H]2C1=O,18µM*,4,21µM*,-1%,-2%,6%
Cc1ccc(-c2nc3cc(C)c(Br)c(C)n3c2Cc2cccc(F)c2)cc1,7.3µM*,0,10µM*,nt,nt,nt
Cc1cc(C)c2c(=O)n3c(nc2c1)C(Cc1ccc(O)cc1)NC(=O)c1cc2ccccc2cc1-3 (stereo not drawn),16µM*,-16,18µM*,nt,nt,nt
O=C(Nc1cc(C(=O)N2CCN(CCO)CC2)c2c(c1)ncn2C1CCCC1)c1ccccc1,18%,nt,-10%,nt,nt,nt
CCOC(=O)c1c(C)n(-c2ccccc2)c2ccc(OC(=O)COc3ccccc3)cc12,?,nt,-14%,nt,nt,nt
COc1ccc(/C=C/C(=O)NC2CCN(Cc3ccccc3)CC2)cc1OC,-8%,-8,-5%,9%,-6%,6%
Cc1c(C(=O)O)sc2[nH]c(=O)n(Cc3ccccc3)c(=O)c12,1%,49,0%,-1%,0%,?
